Assay results: PubChem BioAssay (NCI)
The panel holds about 83,000 compounds, 20% with a hit somewhere; the sample as a whole holds those more often.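 Step 1: grow cells in 96-well plates. Step 2: add test compound at a single concentration. Step 3: incubate 48 h. Step 4: record percent growth.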 A number with no mark means an inactive call. The source made the active and inactive calls.

tested on: NCI-H522 lung; assay: NCI-60 one-dose screen, 48 h (100 = growth as untreated, 0 = no growth, -100 = all killed); conditions: 10 µM unless noted
Experimental: Growth inhibition of the NCI-H522 human Non-Small Cell Lung tumor cell line is measured as a screen for anti-cancer activity. Cells are grown in 96 well plates and exposed to the test compound for 48 hours. Compounds are tested at a single concentration, which is 10^-5 M for most compounds. The reported endpoint is percent growth (GI% or GIPRCNT), where numbers from 0 - 100% represent growth inhibition, and numbers from -100% - 0 represent cell death. For example, a value of 40 represents 60% growth inhibition. A value of 0 means no net growth occurred over the course of the experiment. A value of -40 indicates 40% of cells at the beginning of the experiment died by the end of the experiment. A value of -100 means all cells are dead at the end of the experiment.
NCI-60 Human Tumor Cell Lines Screen was performed using the standard one-dose NCI protocol, which is described in more detail at https://dtp.cancer.gov/discovery_development/nci-60/default.htm.
Compounds with GIPRCNT values below 10 were considered active. Activity score was based on GIPRCNT using the following formula: […]
Score is 0 for GIPRCNT values of 100 or above, 50 for GIPRCNT values of 0, and 100 for GIPRCNT values of -100.

Which growth does the source give for `CN1C(=O)N(C)C2C1NN=c1s/c(=C\c3cccnc3)c(=O)n12` (stereo not given) here?
The growth was 72.2%.

`CC[N+](CC)=c1cc2oc3cc(N(C)C)ccc3nc-2cc1C` was tested. Which growth did it give?
The growth was -43.8% (active).

With `S=C(S)NCCc1c[nH]c2ccccc12` as the molecule, how does the growth read?
Its growth is 79.8%.

For `O=C(/C=C/c1c[nH]c2ccccc12)c1ccc(O)c(CN2CCN(c3ccc(F)cc3)CC2)c1`, which growth is on record?
Its growth is 102%.

With `CCCCC(CC)OC(=O)C(Br)CC` (stereo not given) as the molecule, how does the growth read?
Its growth is 103%.

How did the growth turn out when `O=[N+]([O-])c1cccc(-c2nc3sccn3c2-c2ccnc(NCCCNS(=O)(=O)c3ccc(Cl)cc3)n2)c1` was run?
Its growth is 28.4%.

For `COc1cc(NC(N)=NCCC(C)(C)c2ccc(C(F)(F)F)cc2)ncc1C#N`, which growth is on record?
Its growth is 16.8%.

`O=C(CSc1nc2ccccc2[nH]1)c1ccc(N2CCOCC2)cc1` was tested. Which growth did it give?
Its growth is 102%.

How did the growth turn out when `COc1cc(C2CC(c3ccc4c(c3)OCO4)=NN2C(C)=O)cc(OC)c1OC` (stereo not given) was run?
The growth was -29.8% (active).

Which growth does the source give for `COc1ccc(C(=O)N2NC(=O)/C(=C/c3ccc(F)cc3)N=C2c2ccccc2)cc1` here?
Its growth is 93.3%.

With `Clc1cccc(-c2cc(-c3ccc4c(c3)OCCO4)[nH]n2)c1` as the molecule, how does the growth read?
Its growth is 0.794% [25 µM] (active).

Which growth does the source give for `Cc1ccc2[nH]c(=O)c3c(c2c1)Oc1ncn2nc(-c4ccco4)nc2c1C3c1ccc(Cl)cc1` (stereo not given) here?
The growth was 89.5%.

`Cc1nn(-c2ccc([N+](=O)[O-])cc2)c2ncnc(NCCc3ccccc3)c12` was tested. Which growth did it give?
The growth was 107%.

Which growth does the source give for `COc1ccc(S(=O)(=O)n2ccc(-c3ccc4c(c3)CCC(C)(C)O4)n2)cc1OC` here?
The growth was 65.8%.

How did the growth turn out when `NC1N=C(SCC(=O)N2CCN(c3cc4c(cc3F)c(=O)c(C(=O)O)cn4C3CC3)CC2)NC(=O)/C1=C/c1ccc(Cl)cc1` (stereo not given) was run?
Its growth is 94.7%.

Which growth does the source give for `COc1cccc(-c2cc3c(O)cc(C#N)cc3[nH]2)c1` here?
The growth was 80.2%.

`CC(C)(C)OC(=O)NCCc1ccc(N=C=S)cc1` was tested. Which growth did it give?
Its growth is 16.1%.

Which growth does the source give for `CCCCCCCCCCCCNC(=O)[C@H]1CSC(c2cc(Br)cs2)N1` (stereo not given in full) here?
Its growth is -1.62% (active).

Which growth does the source give for `N/C(=N\C(N)=N\c1nc2ccccc2s1)c1ccncc1` here?
Its growth is 2.64% (active).

`C=C[C@@H]1C[C@H](O)Cc2ccccc2N1` was tested. Which growth did it give?
Its growth is 121%.

How did the growth turn out when `Cc1ccc(S(=O)(=O)NCCNc2nccc(-c3c(-c4ccc(O)cc4)nc4sccn34)n2)cc1` was run?
Its growth is 84%.

Which growth does the source give for `O=C(Nc1ccc2c(c1)OCO2)C(=O)c1c[nH]c2cc(F)ccc12` here?
The growth was 61.2%.

Which growth does the source give for `C=C1C(=O)O[C@@H]2[C@@H]3O[C@@](C)(CC/C=C(\C)CCC[C@@H]2C)[C@H](O)C[C@@H]13` here?
Its growth is -16.5% (active).

How did the growth turn out when `O=C1/C(=C/c2ccccc2)Oc2ccc(O)c(I)c21` was run?
Its growth is 84%.

`C=C1CCC2C(C)(CO)C(O)CCC2(C)C1C/C=C1/C(=O)OCC1Oc1ccccc1C` (stereo not given) was tested. Which growth did it give?
The growth was 23.8%.

Which growth does the source give for `CC(C)(C)NCCC(O)c1cc2c(Cl)cc(Cl)cc2c2cc(C(F)(F)F)ccc12` (stereo not given) here?
Its growth is -81.8% (active).

With `C=C[C@@H]1C[C@H](O)Cc2cc(F)ccc2N1` as the molecule, how does the growth read?
The growth was 92.9%.

`S=c1[nH]nc(-c2cc3ccc2CCc2ccc(cc2)CC3)n1-c1ccccc1` was tested. Which growth did it give?
Its growth is 87.3%.

Which growth does the source give for `COc1ccc(-c2ccc(C)n2-c2ccc(-c3nc4cc(Cl)ccc4s3)cc2)cc1` here?
The growth was 98.8%.

For `Brc1cccc(-c2cc(-c3ccc4nccnc4c3)[nH]n2)c1`, which growth is on record?
Its growth is -5.69% [25 µM] (active).

Which growth does the source give for `CN1CCN(Cc2ccc(NC(=O)c3cncc(C#Cc4cnc(N)c5cnccc45)c3)cc2C(F)(F)F)CC1` here?
The growth was 10.8%.

With `Cc1ccc(S(=O)(=O)NCCCNc2cc(-c3cn(C(C)(C)C)nc3-c3cccc(O)c3)ccn2)cc1` as the molecule, how does the growth read?
The growth was 53%.

Which growth does the source give for `COc1ccc(N2CCN(Cc3cc(C(=O)/C=C/c4c[nH]c5ccccc45)ccc3O)CC2)cc1` here?
Its growth is 95.2%.

For `COc1cccc(/C=C/C(=O)Nc2cc(OC)c3c(c2)OCO3)c1`, which growth is on record?
The growth was 87.4%.

Which growth does the source give for `O=C(Nc1cccc(-n2cc(-c3ccncc3)c(-c3ccc(Cl)c(O)c3)n2)c1)Nc1ccc(Cl)c(C(F)(F)F)c1` here?
Its growth is -30% (active).

Which growth does the source give for `CC1(c2ccc(Cl)cc2)OC(=O)CC(=O)O1` here?
Its growth is 90.1%.

`Oc1ccc(Cl)cc1-c1cc(-c2ccc(F)cc2)n[nH]1` was tested. Which growth did it give?
Its growth is 60.9%.

How did the growth turn out when `CCN(CC)c1ccc(N=O)cc1` was run?
Its growth is -80.9% (active).

For `C=C[C@@H]1C[C@@H]2Cc3cc(F)ccc3N1O2`, which growth is on record?
The growth was 98.7%.

How did the growth turn out when `Cc1ccc(CSC(=N)N)cc1C` was run?
Its growth is 101%.
